Compound activity: PubChem, National Center for Advancing Translational Sciences (NCATS)
Shown are actives, neighbours in structure and some others; about 5.8% of the full set was active somewhere.
PINK1 expr mod: A Quantitative High throughput Screen to Identify Chemical Modulators of PINK1 Expression; Potency, µM (series often up to 76.6 µM), for the others: top-dose activation (PINK1 increase), actives largely listed as activators; AID 624263, 2012; 410,000 compounds, 0.2% hits; PINK1 immunofluorescence, high-content cytometry, 24 h; active means well fitted activation curve with a large enough effect; inconclusive means small, poorly fitted or top-dose-only effect; cell line not stated here; further: % of control where 0% means no effect; nearly all actives have a fitted effect of over 65% in size
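Measures PINK1 amount and localization on or inside mitochondria by immunofluorescence. Stable cells get compounds at 5 concentrations for 24 hours before fixation and staining; CCCP controls included.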
KB-3-1 cytotox: qHTS assay for MDR1-selective chemotherapeutics: Primary screen using the parental adenocarcinoma cell KB-3-1; Potency, µM (series often up to 46.1 µM), hits mostly cytotoxic; AID 1347075, 2019; 400,000 compounds, 1.4% hits; KB-3-1 viability, CellTiter-Glo ATP luminescence, 72 h; further: on the % scale 0 is the no-effect control and ±100 the full control effect; nearly all actives have a fitted effect of over 60% in size
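KB-3-1 cells, DMEM (no phenol red) + 10% FBS; compound by pin transfer, 72 h, 37 °C. Readout: CellTiter-Glo luminescence after 10 min. Data normalized, curve-fitted.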
12-LOX inh: Primary qHTS assay for inhibitors of human arachidonate 12S-lipoxygenase (ALOX12): Round 2; Polyunsaturated fatty acid lipoxygenase ALOX12 (Homo sapiens), P18054; purified 12hLO, xylenol orange hydroperoxide absorbance; Potency, µM (titrated, usually from 108 µM), inactives show at the highest dose activity change, negative = inhibition, most hits filed as inhibitors; 580,000 compounds, 1.1% hits; AID 1671190, 2021; further: on the % scale 0 is the no-effect control and ±100 the full control effect
Target sequence (P18054 whole entry, looked up): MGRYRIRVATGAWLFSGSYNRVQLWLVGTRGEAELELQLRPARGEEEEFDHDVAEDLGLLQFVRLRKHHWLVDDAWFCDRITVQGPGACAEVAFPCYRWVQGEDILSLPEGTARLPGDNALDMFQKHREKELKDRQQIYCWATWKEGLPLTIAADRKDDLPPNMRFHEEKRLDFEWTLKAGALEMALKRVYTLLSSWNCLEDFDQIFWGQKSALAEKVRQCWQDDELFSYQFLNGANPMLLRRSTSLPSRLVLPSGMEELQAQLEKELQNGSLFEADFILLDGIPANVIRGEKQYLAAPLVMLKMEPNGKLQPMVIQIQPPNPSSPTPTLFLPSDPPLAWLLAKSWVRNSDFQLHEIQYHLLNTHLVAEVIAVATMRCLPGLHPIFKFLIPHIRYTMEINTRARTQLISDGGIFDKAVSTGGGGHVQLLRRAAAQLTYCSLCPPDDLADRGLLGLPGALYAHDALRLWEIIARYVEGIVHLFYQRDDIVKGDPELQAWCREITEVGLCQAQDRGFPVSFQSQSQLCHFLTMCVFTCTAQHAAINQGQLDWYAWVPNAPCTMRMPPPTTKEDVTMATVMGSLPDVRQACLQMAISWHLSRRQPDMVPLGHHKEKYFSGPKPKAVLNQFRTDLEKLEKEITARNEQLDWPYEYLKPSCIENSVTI
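Purified human 12hLO at 150 nM in 25 mM Hepes, 0.01% Triton X-100, pH 7.0, preincubated 15 min at room temperature with compound. Reaction started with 40 uM arachidonic acid, 30 min at room temperature. Hydroperoxide measured by Fe-xylenol orange, 573/405 nm absorbance ratio.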
KB-V1 cytotox: qHTS assay for MDR1-selective chemotherapeutics: Primary screen using the drug-selected MDR subline cells KB-V1 | 400,000 compounds, 3.4% hits | KB-V1 MDR cells viability, CellTiter-Glo, 72 h | Potency, µM (top dose mostly 46.1 µM), most hits filed as cytotoxic; further: on the % scale 0 is the no-effect control and ±100 the full control effect; nearly all actives have a fitted effect of over 60% in size
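Following 72 h at 37 degrees C with compound, KB-V1 cell viability was read by CellTiter-Glo luminescence, medium being phenol-red-free DMEM plus 10% FBS; concentration-response parameters came from normalized, curve-fitted qHTS data.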
MCF10A rereplic: A quantitative high throughput screen for small molecules that induce DNA re-replication in MCF 10a normal breast cells; MCF 10A DNA re-replication, Hoechst nuclear intensity, 48 h; Potency, µM (series often up to 46.1 µM), without a hit: at the highest dose activity, positive = re-replication, usual class: activators; 350,000 compounds, 2.9% hits; AID 624296, 2012; further: % of control where 0% means no effect; nearly all actives have a fitted effect of over 50% in size
SW480 rereplic: A quantitative high throughput screen for small molecules that induce DNA re-replication in SW480 colon adenocarcinoma cells; 340,000 compounds, 1.8% hits; SW480 DNA re-replication, Hoechst DNA content imaging, 48 h; Potency, µM (series often up to 46.1 µM), without a hit: top-dose re-replication activation, usual class: activators; AID 624297, 2012; further: % of control where 0% means no effect; nearly all actives have a fitted effect of over 55% in size
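Cells (250 per well) received 23 nL compound or DMSO by pin tool and were kept 48 hr at 37 C, 5% CO2. Nuclei were then stained with Hoechst for 40 min and scanned for DNA content.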
* marks the source's active call; other numbers are inactive results; ! = not active in a repeat; [ ] = another dose, or the depositor's remark. Unless noted, the call rests on the fitted dose curve; in most records, active means well fitted curve in the direction sought with a large enough effect; inconclusive means small, poorly fitted or top-dose-only effect, or another doubt; inactive means no such curve, though single readings can be large; an effect the other way counts as inactive or inconclusive. Potency means the concentration at half of the fitted maximal effect.

What do the screens show for `CCCC(=O)NC1CCN(c2ccccc2S(=O)(=O)C(F)(F)F)CC1`?
12-LOX inh: -25.6%

Results for CN(C)CCCN(C(=O)c1ccc(S(=O)(=O)N(C)C2CCCCC2)cc1)c1nc2ccc(F)cc2s1 ?
PINK1 expr mod: -1.7%; KB-3-1 cytotox: inactive; 12-LOX inh: inconclusive; KB-V1 cytotox: inactive; MCF10A rereplic: -0.8%; SW480 rereplic: 7.0%

How did COc1ccc(F)cc1C(=O)C1CCCN(Cc2cn(C)c3ccccc23)C1 (configuration not stated) do in these assays?
PINK1 expr mod: -1.9%; KB-3-1 cytotox: inactive; 12-LOX inh: -4.1%; KB-V1 cytotox: inactive; MCF10A rereplic: 9.2µM*; SW480 rereplic: 14.6µM*

How did COc1ccc(C=NNC(=S)NN=Cc2ccc(OC)c(OC)c2)cc1OC do in these assays?
PINK1 expr mod: -1.3%; KB-3-1 cytotox: 0.461µM*; 12-LOX inh: inconclusive; KB-V1 cytotox: 0.231µM*; MCF10A rereplic: inconclusive; SW480 rereplic: inconclusive

What do the screens show for `Cc1ccc(C(=O)N(C)C)cc1NC(=O)CC1CC2CCC1C2` (configuration not stated)?
12-LOX inh: -30.0%

How did CC1=NOC(=O)/C1=C\c1ccc(-c2cc(Cl)ccc2Cl)o1 do in these assays?
PINK1 expr mod: -5.4%; KB-3-1 cytotox: inactive; 12-LOX inh: 2.24µM*; KB-V1 cytotox: inactive; MCF10A rereplic: inconclusive; SW480 rereplic: inconclusive

How did COCCCNC(=O)c1cc(-c2ccccc2)nc2ccc(C)cc12 do in these assays?
12-LOX inh: -9.9%

How did C/C(=N\NC(=S)NCc1ccccc1)c1ccc(C#N)cc1 do in these assays?
PINK1 expr mod: 1.1%; KB-3-1 cytotox: inactive; 12-LOX inh: -7.8%; KB-V1 cytotox: inactive; MCF10A rereplic: 8.1%; SW480 rereplic: -27.3%

What do the screens show for `C#CCN1C(=O)S/C(=C/c2cn(C(C)C)c3ccccc23)C1=O`?
12-LOX inh: 8.1%

How did CCn1nc(C(=O)Nc2nc(-c3ccc4c(c3)OCCO4)cs2)c2ccccc2c1=O do in these assays?
12-LOX inh: 0.7%

What do the screens show for `COc1ccccc1C(=O)N1CCN(c2oc(-c3ccccc3OC)nc2C#N)CC1`?
12-LOX inh: -19.1%

How did OC(COc1cccc2ccccc12)CN1CCN(c2cccc(Cl)c2)CC1 (configuration not stated) do in these assays?
PINK1 expr mod: 3.3%; KB-3-1 cytotox: inactive; 12-LOX inh: 0.0%; KB-V1 cytotox: inactive; MCF10A rereplic: 25.9µM*; SW480 rereplic: 14.1%

What do the screens show for `Cc1cc(C)c2oc(-c3ccc(C)c(NC(=S)NC(=O)c4cccs4)c3)nc2c1`?
PINK1 expr mod: 10.8%; KB-3-1 cytotox: inactive; 12-LOX inh: -22.4%; KB-V1 cytotox: inactive; MCF10A rereplic: 9.2µM*; SW480 rereplic: -2.8%

Results for CCOC(=O)C1=C(c2ccccc2)NC(=S)NC1c1ccc(C)c([N+](=O)[O-])c1 (configuration not stated) ?
PINK1 expr mod: 14.2%; KB-3-1 cytotox: inactive; 12-LOX inh: -3.6%; KB-V1 cytotox: 2.91µM*; MCF10A rereplic: inconclusive; SW480 rereplic: inconclusive

How did CC(C#N)OC(=O)c1ccccc1C(=O)c1cccs1 (configuration not stated) do in these assays?
12-LOX inh: 34.0%

How did CS(=O)(=O)c1sc2nc(-c3cccs3)cc(-c3ccccc3)c2c1N do in these assays?
PINK1 expr mod: -2.1%; KB-3-1 cytotox: inactive; 12-LOX inh: 0.0%; KB-V1 cytotox: inactive; MCF10A rereplic: 18.4µM*; SW480 rereplic: inconclusive

How did CN(C)CCNC(=O)c1ccccc1 do in these assays?
PINK1 expr mod: -1.7%[38.3 µM]; KB-3-1 cytotox: inactive; 12-LOX inh: -0.3%; KB-V1 cytotox: inactive; MCF10A rereplic: -3.6%; SW480 rereplic: -8.5%

How did CCc1nc(NCC(C)O)c(C#N)c2c1CCCC2 (configuration not stated) do in these assays?
12-LOX inh: -25.4%

How did O=C(/C(=N/N=C/c1ccc(O)c(O)c1O)c1ccccc1)c1ccccc1 do in these assays?
PINK1 expr mod: inconclusive; KB-3-1 cytotox: inconclusive; 12-LOX inh: 14.1µM*; KB-V1 cytotox: inconclusive; MCF10A rereplic: inconclusive; SW480 rereplic: inconclusive

Results for CC(C)NC(=O)NC(=O)COc1ccc2ccc(=O)oc2c1 ?
12-LOX inh: 17.8%

Results for CC(C)c1ccc(C(=O)NCCCN2CCN(CCCNC(=O)c3ccc(C(C)C)cc3)CC2)cc1 ?
PINK1 expr mod: -2.4%; KB-3-1 cytotox: inactive; 12-LOX inh: inconclusive; KB-V1 cytotox: inconclusive; MCF10A rereplic: 23.1µM*; SW480 rereplic: inconclusive

What do the screens show for `C[C@]12CCC(=O)C=C1CCC1C2CC[C@@]2(C)C1CCC21OCCO1` (some centres not stated)?
PINK1 expr mod: -1.1%; KB-3-1 cytotox: inactive; 12-LOX inh: 27.8%; KB-V1 cytotox: inconclusive; MCF10A rereplic: 20.6µM*; SW480 rereplic: 20.7%

What do the screens show for `COc1cccc(-n2cnc3scc(-c4ccc(Cl)cc4)c3c2=O)c1`?
12-LOX inh: -3.0%

How did CN(C)NC1=CC(=[N+]2CCCC2)CC(C)(C)C1 do in these assays?
PINK1 expr mod: 2.5%; KB-3-1 cytotox: inactive; 12-LOX inh: -28.7%; KB-V1 cytotox: inactive; MCF10A rereplic: 7.9%; SW480 rereplic: -3.3%

Results for CC1(C(=O)NCc2ccccc2)CN(Cc2ccccc2)Cc2ccc(N3CCOCC3)nc21 (configuration not stated) ?
12-LOX inh: 52.7%

Results for CC1=C[C@@H](CNC(=O)NCc2ccccc2)[C@H](C(C)C)C[C@H]1CC(=O)NCc1cccnc1 ?
12-LOX inh: -10.9%

How did CCCCCN=Cc1c(C)[nH]n(-c2nc3ccccc3s2)c1=O do in these assays?
PINK1 expr mod: 5.9%[38.3 µM]; KB-3-1 cytotox: 2.59µM*; 12-LOX inh: -15.1%; KB-V1 cytotox: 2.31µM*; MCF10A rereplic: 17.8%; SW480 rereplic: 11.6%

How did NC(=NCCCCCCN=C(N)/N=C(\N)Nc1ccc(Cl)cc1)/N=C(\N)Nc1ccc(Cl)cc1 do in these assays?
PINK1 expr mod: inconclusive; KB-3-1 cytotox: inconclusive; 12-LOX inh: 31.6µM*!; KB-V1 cytotox: inconclusive; MCF10A rereplic: inconclusive; SW480 rereplic: 1.3µM*!
